# Laboratory results published in PubChem BioAssay (NCI).
# The panel holds about 83,000 compounds, 20% with a hit somewhere; the sample as a whole holds those more often.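 Cell lines were cultured in 96-well plates, exposed to a single compound concentration, and assessed for percent growth 48 hours later.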 Calls of active or inactive are those of the source. Rule for the calls: active = growth percent below 10; inactive = the rest.
# System: A549/ATCC NSCLC
# Test: NCI-60 one-dose screen, 48 h (100 = growth as untreated, 0 = no growth, -100 = all killed)
# Details: 10 µM unless noted
row,Structure (SMILES),growth
1,CCN(CC)c1ccc(/C=C2\Oc3ccc(O)c(I)c3C2=O)cc1,46% (inactive)
2,CC1(c2ccc(Cl)cc2)OC(=O)CC(=O)O1,99.1% (inactive)
3,Cc1csc(NC(c2ccccc2)c2c(C)nc3ccccn23)n1 (stereo not drawn),99.1% (inactive)
4,COc1cc(-c2nc(N=Nc3c(O)[nH]c4ccc(Br)cc34)[nH]c(=O)c2C#N)cc(OC)c1OC,99.4% (inactive)
5,O=C1/C(=C/c2ccc(Cl)cc2)CN(C(=O)CCN2CCC(=NO)CC2)C/C1=C\c1ccc(Cl)cc1,2.34% (active)
6,Cc1ccc(-c2cc3nc(C(Cl)Cl)nc(-c4ccccc4C)n3n2)cc1,23.3% (inactive)
7,Nc1cccc(-c2nc3sccn3c2-c2ccnc(NCCNS(=O)(=O)c3ccc(C(F)(F)F)cc3)n2)c1,30% (inactive)
8,FC(F)(F)c1cccc(-c2cn3c(ccc4ccccc43)n2)c1,95.4% (inactive)
9,CCCCCCN1CSC(=S)N(CCCCCC)C1,101% (inactive)
10,Oc1ccc2cc(Br)ccc2c1-c1c(O)ccc2cc(Br)ccc12,44% (inactive)
11,C=C(C)[C@@H]1C[C@H](O)Cc2cc(F)ccc2N1,97.5% (inactive)
12,NC1=NC(SCc2ccccc2CCl)c2ncn(Cc3ccccc3CCl)c2N1 (stereo not drawn),80.3% (inactive)
13,COc1ccc(C(=O)c2cc(OC)c(OC)c(OC)c2OC)cc1O,50.6% (inactive)
14,CNc1ccc(Br)c2c1C(=O)c1ccccc1C2=O,110% (inactive)
15,Cc1cc(N/N=C/c2nc(-c3ccccc3)oc2C)c2cc(Br)ccc2n1,87% (inactive)
16,CC(C)(C)n1cc(-c2ccnc(NCCCNS(=O)(=O)c3ccccc3)c2)c(-c2cccc(O)c2)n1,38% (inactive)
17,O=C1Nc2ccc(Cl)cc2C12Nc1cc(Cl)ccc1S2 (stereo not drawn),72.9% (inactive)
18,O=C1/C(=C/c2ccccc2)CN(C(=O)CCN2CCC(=NO)CC2)C/C1=C\c1ccccc1,71.3% (inactive)
19,O=[N+]([O-])c1cccc(-c2nc3sccn3c2-c2ccnc(NCCCNS(=O)(=O)c3ccc(Cl)cc3)n2)c1,43.1% (inactive)
20,Cc1ccc(S(=O)(=O)Nc2c(Br)cc(Br)cc2C(N)=O)cc1,117% (inactive)

row,Structure (SMILES),growth
1,CN(C[C@H]1Cc2c(cccc2N2CCN(Cc3ccccn3)CC2)CN1)[C@H]1CCCc2cccnc21,40.3% (inactive)
2,CC(C)(C)OC(=O)NC(CSCc1ccccc1)C(=O)ON1C(=O)CCC1=O (stereo not drawn),106% (inactive)
3,COc1ccc(-c2ccc(-c3ccc(C(=N)N)s3)s2)cc1Cl,-69.8% (active)
4,O=[N+]([O-])c1ccc(C(c2ccccc2)c2ccccc2)cc1,91.5% (inactive)
5,CCN(CC)c1ccc2[nH]c3c(C(N)=O)cc(=O)c(=O)c=3oc2c1,-5.31% (active)
6,CCNc1nc(S(=O)(=O)CC)nc2ccccc12,105% (inactive)
7,CCC(=O)Oc1ccc(/C(=C(/C)Cc2cccc(OC)c2)c2ccc(OCCN(C)C)cc2)cc1,97.7% (inactive)
8,Nc1nc(-c2ccccc2)c(CCCOc2ccc(NC(=O)CBr)cc2)c(=O)[nH]1,93.3% (inactive)
9,CN(C)CCOC(=O)Nc1ccccc1Cl,112% (inactive)
10,c1ccc(-c2nnc(-c3ccccn3)s2)nc1,102% (inactive)
11,COc1ccc(-c2nc(N3CCCC3=O)sc2Br)cc1OC,96.8% (inactive)
12,C=C1CCC2C3(C)COC(c4c(OC)cccc4OC)OC3CCC2(C)C1C/C=C1/C(=O)OCC1O (stereo not drawn),47.9% (inactive)
13,c1cc2[nH]ncc2cc1-c1nc2ccc3[nH]ncc3c2c2c1CCC2,39.4% (inactive)
14,COc1ccc2c(c1)[nH]c(=O)c1c3cc(OC)ccc3cn21,-2.59% (active)
15,NC(N)=Nc1nc2ccccc2o1,109% (inactive)
16,Nc1ccc(C(=O)CSc2nc3ccccc3[nH]2)cc1,99.8% (inactive)
17,CC(C)(C)n1cc(-c2ccnc(NCCCNS(=O)(=O)c3ccc(F)cc3)c2)c(-c2cccc(O)c2)n1,40% (inactive)
18,COc1ccccc1CNCCCN1C(=O)c2ccc3c4c(ccc(c24)C1=O)C(=O)N(CCCNCCCCNCCCN)C3=O,-48.2% (active)
19,O=C(CCl)N(C1CCCCC1)C1CCCCC1,115% (inactive)

# System: 786-0 renal
# Test: as above
# Details: 10 µM unless noted
row,Structure (SMILES),growth
1,CCN(CC)c1ccc(/C=C2\Oc3ccc(O)c(I)c3C2=O)cc1,73.6% (inactive)
2,CC1(c2ccc(Cl)cc2)OC(=O)CC(=O)O1,111% (inactive)
3,Cc1csc(NC(c2ccccc2)c2c(C)nc3ccccn23)n1 (stereo not drawn),100% (inactive)
4,COc1cc(-c2nc(N=Nc3c(O)[nH]c4ccc(Br)cc34)[nH]c(=O)c2C#N)cc(OC)c1OC,99.8% (inactive)
5,O=C1/C(=C/c2ccc(Cl)cc2)CN(C(=O)CCN2CCC(=NO)CC2)C/C1=C\c1ccc(Cl)cc1,-76.9% (active)
6,Cc1ccc(-c2cc3nc(C(Cl)Cl)nc(-c4ccccc4C)n3n2)cc1,84.1% (inactive)
7,Nc1cccc(-c2nc3sccn3c2-c2ccnc(NCCNS(=O)(=O)c3ccc(C(F)(F)F)cc3)n2)c1,65.5% (inactive)
8,FC(F)(F)c1cccc(-c2cn3c(ccc4ccccc43)n2)c1,101% (inactive)
9,CCCCCCN1CSC(=S)N(CCCCCC)C1,99.4% (inactive)
10,Oc1ccc2cc(Br)ccc2c1-c1c(O)ccc2cc(Br)ccc12,77.8% (inactive)
11,C=C(C)[C@@H]1C[C@H](O)Cc2cc(F)ccc2N1,105% (inactive)
12,NC1=NC(SCc2ccccc2CCl)c2ncn(Cc3ccccc3CCl)c2N1 (stereo not drawn),64.2% (inactive)
13,COc1ccc(C(=O)c2cc(OC)c(OC)c(OC)c2OC)cc1O,51% (inactive)
14,CNc1ccc(Br)c2c1C(=O)c1ccccc1C2=O,96.7% (inactive)
15,Cc1cc(N/N=C/c2nc(-c3ccccc3)oc2C)c2cc(Br)ccc2n1,86.7% (inactive)
16,CC(C)(C)n1cc(-c2ccnc(NCCCNS(=O)(=O)c3ccccc3)c2)c(-c2cccc(O)c2)n1,25.8% (inactive)
17,O=C1Nc2ccc(Cl)cc2C12Nc1cc(Cl)ccc1S2 (stereo not drawn),89.4% (inactive)
18,O=C1/C(=C/c2ccccc2)CN(C(=O)CCN2CCC(=NO)CC2)C/C1=C\c1ccccc1,-25.8% (active)
19,O=[N+]([O-])c1cccc(-c2nc3sccn3c2-c2ccnc(NCCCNS(=O)(=O)c3ccc(Cl)cc3)n2)c1,78.7% (inactive)
20,Cc1ccc(S(=O)(=O)Nc2c(Br)cc(Br)cc2C(N)=O)cc1,101% (inactive)

row,Structure (SMILES),growth
1,CN(C[C@H]1Cc2c(cccc2N2CCN(Cc3ccccn3)CC2)CN1)[C@H]1CCCc2cccnc21,68.5% (inactive)
2,CC(C)(C)OC(=O)NC(CSCc1ccccc1)C(=O)ON1C(=O)CCC1=O (stereo not drawn),114% (inactive)
3,COc1ccc(-c2ccc(-c3ccc(C(=N)N)s3)s2)cc1Cl,72.3% (inactive)
4,O=[N+]([O-])c1ccc(C(c2ccccc2)c2ccccc2)cc1,99.4% (inactive)
5,CCN(CC)c1ccc2[nH]c3c(C(N)=O)cc(=O)c(=O)c=3oc2c1,15% (inactive)
6,CCNc1nc(S(=O)(=O)CC)nc2ccccc12,101% (inactive)
7,CCC(=O)Oc1ccc(/C(=C(/C)Cc2cccc(OC)c2)c2ccc(OCCN(C)C)cc2)cc1,79.7% (inactive)
8,Nc1nc(-c2ccccc2)c(CCCOc2ccc(NC(=O)CBr)cc2)c(=O)[nH]1,115% (inactive)
9,CN(C)CCOC(=O)Nc1ccccc1Cl,100% (inactive)
10,c1ccc(-c2nnc(-c3ccccn3)s2)nc1,78.9% (inactive)
11,COc1ccc(-c2nc(N3CCCC3=O)sc2Br)cc1OC,97.5% (inactive)
12,C=C1CCC2C3(C)COC(c4c(OC)cccc4OC)OC3CCC2(C)C1C/C=C1/C(=O)OCC1O (stereo not drawn),90.3% (inactive)
13,c1cc2[nH]ncc2cc1-c1nc2ccc3[nH]ncc3c2c2c1CCC2,49.7% (inactive)
14,COc1ccc2c(c1)[nH]c(=O)c1c3cc(OC)ccc3cn21,28.7% (inactive)
15,NC(N)=Nc1nc2ccccc2o1,109% (inactive)
16,Nc1ccc(C(=O)CSc2nc3ccccc3[nH]2)cc1,93.5% (inactive)
17,CC(C)(C)n1cc(-c2ccnc(NCCCNS(=O)(=O)c3ccc(F)cc3)c2)c(-c2cccc(O)c2)n1,22.6% (inactive)
18,COc1ccccc1CNCCCN1C(=O)c2ccc3c4c(ccc(c24)C1=O)C(=O)N(CCCNCCCCNCCCN)C3=O,3.83% (active)
19,O=C(CCl)N(C1CCCCC1)C1CCCCC1,99.3% (inactive)
